Screens (PubChem BioAssay)
Compounds with a hit are over-represented: about 4.1% of the library has one in this group of screens.
hcDAF-12 act = H. contortus DAF-12 activation, primary screen; HEK293 hcDAF-12 lit1-tk-luc reporter, luminescence; 0% DMSO, 100% Δ7-dafachronic acid; 1.4% of 370,000 active; activation, % at 6.8 µM; AID 652067;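 active means activation above the mean of all tested compounds plus 3 SD, cut at about 5.5% in these data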;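 further: 100% = response to 3 µM Δ7-dafachronic acid high control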
DAX1 inh-1 = inhibits human nuclear receptor DAX1 | HEK293 Gal4-DAX1 luciferase reporter, luminescence | inhibition, % at 6.75 µM | 0.99% of 340,000 active | AID 504766;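 active means inhibition above the mean over all tested compounds plus 3 SD, cut at about 4.2% in these data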;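 further: 0% = DAX1-transfected cells with DMSO and 100% = empty-vector control cells with DMSO; inhibition shows as a rise in luminescence from relieved DAX1 repression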
Target sequence (P51843 207-470 limits assumed): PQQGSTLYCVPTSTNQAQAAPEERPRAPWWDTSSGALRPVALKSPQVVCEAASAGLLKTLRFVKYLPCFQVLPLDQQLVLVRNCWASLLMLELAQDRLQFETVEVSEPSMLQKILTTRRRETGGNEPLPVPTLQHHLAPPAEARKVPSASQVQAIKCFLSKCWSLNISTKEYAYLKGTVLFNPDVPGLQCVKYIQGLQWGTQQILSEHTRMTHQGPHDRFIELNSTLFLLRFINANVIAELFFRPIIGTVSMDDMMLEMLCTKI
DAX1 inh-2 = inhibitors of DAX1 repression of SF-1 activated StAR promoter. HEK293T StAR-luciferase reporter, SF-1/DAX-1 repression relief. inhibition, % at 6.8 µM. 1.1% of 370,000 active;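 active means inhibition above the mean over all tested compounds plus 3 SD, cut at about 3.6% in these data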;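 further: 0% = DAX-1 cells with DMSO and 100% = cells lacking DAX-1 with DMSO; higher inhibition means more luminescence from relief of DAX-1 repression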
hgDAF12 agonist = hgDAF-12 agonism, primary luciferase screen; 1.8% of 370,000 active; HEK293 GAL4-hgDAF12 UAS-luciferase reporter, agonist luminescence; normalized to butyrate control; activation, % at 6.8 µM;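 active means activation above a cutoff set at the mean of all screened compounds plus 3 SD, cut at about 10% in these data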;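 further: 0% = DMSO wells and 100% = sodium butyrate wells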
ssDAF-12 act = S. stercoralis DAF-12 activation, primary screen; HEK293 ssDAF-12/GRIP1 lit1-tk-luc reporter, luminescence; % of 3 µM dafachronic acid response; activation, % at 6.8 µM; 1% of 370,000 active; AID 652126;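 active means activation above the mean over all tested compounds plus 3 SD, cut at about 0.9% in these data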;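 further: 0% = DMSO-only wells and 100% = 3 µM delta7-dafachronic acid wells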
LXR ag = LXR-beta agonism as hcDAF-12 counter-screen; HEK293 Gal4-LXR tk-luc reporter, luminescence, 24 h; normalized: DMSO 0%, positive control 100%; AID 743027; 3,400 tested, under 10 active; activation, % at 6.8 µM; shares compounds with hcDAF-12 act;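 active means mean percent activation of the reporter above a cutoff set as the average over tested compounds plus their standard deviation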
hcDAF12 conf = confirmation of H. contortus DAF-12 agonists; shares compounds with hcDAF-12 act; HEK293 hcDAF-12 lit1-tk-luc reporter, luminescence; % of Δ7-dafachronic acid response; activation, % at 6.8 µM; 61% of 3,400 active; AID 743032;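 active means mean activation across triplicate tests above the threshold derived from the earlier primary screen, cut at about 5.5% in these data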;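 further: 0% = DMSO only wells and 100% = 3 µM Δ7-dafachronic acid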
Numbers without * were called inactive; . = not tested or not shown.

SMILES	hcDAF-12 act	DAX1 inh-1	DAX1 inh-2	hgDAF12 agonist	ssDAF-12 act	LXR ag	hcDAF12 conf
COc1ccccc1/C=C/C(=O)N1CCC(c2ccccc2)C1 (centres undefined)	6.7*	1.1	1.3	11.6*	1.0*	0.5	3.7
Fc1ccccc1-c1nc(-c2ccc(Br)o2)no1	16.9*	2.0	2.5	20.9*	2.3*	1.9	16.6*
O=C1Nc2ccc(Br)cc2C12NNc1ccccc1O2 (centres undefined)	6.9*	-1.1	0.5	2.5	0.0	-0.1	2.3
Nc1[nH]c2cc(C(F)(F)F)ccc2c1C(=O)NCc1ccc(F)cc1	7.0*	.	-0.9	-0.4	-0.2	-0.3	4.4
CC1Cc2ccccc2N1C1=CC(=O)CCC1 (centres undefined)	-1.9	-0.1	-0.8	-1.6	-2.1	.	.
C/C(=N\NC(=O)c1ccccc1)c1c(C)[nH]n(-c2ccccc2)c1=O	9.2*	4.8*	0.9	6.7	-0.2	-0.3	-1.1
Cc1nn(-c2ccccc2)c(Cl)c1/C=N/NC(=O)c1ccc(CNc2ccccc2)o1	0.7	-0.3	-0.2	1.9	-1.6	.	.
COc1ccccc1CCn1cnc(-c2ccc(F)cc2)c1CC(C)C	-2.8	.	-1.8	-0.4	-1.7	.	.
C=CCN1C(=O)[C@@H](CC(=O)N2CCCC2)[C@]2(C(=O)OC)CCCCC=C12	-3.4	.	-0.7	-0.5	-1.2	.	.
Cc1ccc(/C=C/c2nc3ccccc3s2)s1	9.4*	0.5	0.6	1.9	-0.1	1.1	18.5*
Cn1ccsc1=NC(=O)c1ccc(OC(F)(F)F)cc1	8.2*	4.1	0.4	10.3	-0.2	0.7	4.2
CCCCCCn1cc(CN(C)C2CN(Cc3cn(CCCCCC)nn3)S(=O)(=O)C2)nn1 (centres undefined)	0.9	.	0.4	-0.5	-1.6	.	.
COCC(=O)Nc1ccc2c(c1)[C@H]1C[C@@H](CC(=O)NCC3CC3)O[C@H](CO)[C@H]1O2	-1.9	.	-0.1	-0.7	-0.3	.	.
CCCCc1nc2cc(C(=O)NCc3ccccn3)ccc2o1	0.3	1.2	0.2	0.2	-0.8	.	.
COC(=O)[C@]12C[C@H](CC(=O)NCc3ccc(C)o3)C(=O)N(Cc3ccc(Cl)cc3Cl)C1=C[C@H](C(C)(C)C)O[C@@H]2C	-2.0	.	-0.6	0.7	-1.0	.	.
Cc1ccc(/C=C/c2nc3ccccc3[nH]2)o1	8.3*	0.9	2.0	7.7	0.0	0.9	8.4*
O=C(Nc1ccc(Cl)cc1)c1ccncc1	-0.7	-0.5	0.1	1.7	-0.3	.	.
Cc1noc(/C=C/N(C)C)c1S(=O)(=O)N1CCc2ccccc21	7.4*	2.3	0.3	-3.1	0.2	-0.2	5.7*
CCOC(=O)Nc1ccc2c(c1)C(=NNC(N)=S)c1ccccc1-2	-2.5	-2.9	-4.7	-4.9	-1.7	.	.
CC1CC(c2ccccc2)n2nc(NC(=O)c3ccco3)nc2N1 (centres undefined)	-1.6	-0.3	-0.1	0.2	-1.1	.	.
C#CCCN([C@@H](CC(C)C)C(=O)OC)S(=O)(=O)c1ccc(F)cc1Br	-0.2	.	-1.8	-2.9	-1.5	.	.
COc1ccc(O)c(-c2cc(-c3ccc(F)cc3)n[nH]2)c1	7.6*	2.1	1.2	8.9	1.0*	1.1	6.3*
COc1ccc(NC(=O)CCC(=O)OC(C(=O)c2ccccc2)c2ccccc2)cc1 (centres undefined)	-1.7	2.0	0.0	-2.2	-1.9	.	.
Cc1nn(CCC(=O)NNC(=O)Nc2ccccc2)c(C)c1[N+](=O)[O-]	-1.2	.	-0.5	0.1	-1.5	.	.
CC(=O)NC(CCS(C)(=O)=O)C(=O)Nc1ccccc1C (centres undefined)	-1.8	0.6	-0.6	-1.1	-0.9	.	.
SMILES	hcDAF-12 act	DAX1 inh-1	DAX1 inh-2	hgDAF12 agonist	ssDAF-12 act	LXR ag	hcDAF12 conf
CC(C)C[C@H]1COc2cccc(F)c2S(=O)(=O)N1Cc1cn(Cc2ccco2)nn1	1.5	.	0.4	4.5	-0.9	.	.
O=C1c2cccc(NCCNCCO)c2C(=O)c2cccc(NCCNCCO)c21	8.9*	-0.8	-5.5	-0.5	0.7	2.4	14.5*
Cc1cc(C(=O)Cn2nnc3ccccc3c2=O)c(C)n1Cc1cccs1	8.4*	1.6	3.4	8.4	0.9*	1.5	11.9*
CCOC(=O)c1sc(=NC(=O)c2ccc(C)cc2)n(C)c1C	9.7*	1.9	3.6	11.2*	1.2*	0.6	9.7*
Oc1ccc(-c2cn3cc(C(F)(F)F)ccc3n2)cc1	7.7*	-4.2	3.5	12.0*	0.6	2.6	9.0*
Cc1nc(NC(=S)Nc2ccccc2)sc1C	10.0*	1.9	1.1	10.4	0.0	0.4	3.4
O=C(Nc1cccc(Cl)c1)OC1CCC12CCC(c1ccccc1)CC2 (centres undefined)	1.1	.	-1.1	-0.6	-1.6	.	.
CC(C)c1ccc2c(c1)C1Cc3ccccc3C1N2 (centres undefined)	7.8*	3.2	1.1	6.1	-0.5	0.5	4.8
N#Cc1ccc(C(=O)Nc2cccc3ncccc23)c(F)c1	-1.0	-1.7	-0.6	1.2	-1.8	.	.
CN(C)CCCN(C(=O)c1sc2ccccc2c1Cl)c1nc2ccc(F)cc2s1	7.6*	0.2	1.1	3.5	-0.1	0.4	8.0*
C=CCNc1cccc2c1S(=O)(=O)N[C@@H](C)CO2	0.1	.	-0.2	-1.0	-0.4	.	.
O=c1c2cc(F)ccc2[nH]c(=S)n1CCCN1CCOCC1	10.6*	4.0	0.1	-1.6	-2.0	-0.2	-0.7
c1ccc(-c2nn(Cc3ncco3)c3ccccc23)cc1	1.5	.	.	-4.2	-1.2	.	.
Cn1cccc1/C=C1\Cc2ccccc2C1=O	11.6*	4.3*	3.9*	19.1*	1.7*	1.6	9.4*
COC(=O)[C@]12C[C@H](CC(=O)NCCCN3CCCC3=O)C(=O)N(Cc3ccco3)C1=C[C@H](C(C)(C)C)O[C@@H]2C	-0.1	.	-0.6	0.9	-1.3	.	.
Cc1ccc(-n2nnc(-c3nccn3C)n2)cc1	6.9*	-3.2	3.1	6.6	0.0	1.1	7.3*
CC(C)(C)OC(=O)N/N=C/c1c[nH]c2ccccc12	11.0*	0.1	0.8	11.9*	1.4*	0.2	6.6*
Cc1ccc(-n2nnc(-c3cnc4ccccc4c3)n2)cc1	9.9*	5.1*	1.7	9.7	1.6*	1.6	13.8*
NC(=O)c1c(N)[nH]c(C(=O)c2ccccc2)c1-c1ccccn1	-1.0	.	.	-0.3	-0.7	.	.
Cc1csc(NC(=O)C2COc3ccccc3O2)n1 (centres undefined)	7.0*	-1.8	2.8	7.0	-0.3	0.7	4.6
